Results from PubChem BioAssay (NCI).
This is part of a sample that, as a whole, favours compounds with a hit. Of some 79,000 tested, about 15% had one in any assay. Calls of active or inactive are those of the source. Cut-off read from the data, not from the text of the source: active = growth inhibition above about 70%; inactive = the rest.

What was measured:
[1] = NCI Yeast Anticancer Drug Screen. Data for the rad52 strain (AID 147);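 note: 0% = growth of vehicle-treated control cultures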; settings: S. cerevisiae rad52 mutant growth inhibition, hits give high values
In short: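 Read-out: growth inhibition versus vehicle-treated controls. Cells were a DNA repair-deficient yeast strain treated with compounds.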

[2] = NCI Yeast Anticancer Drug Screen. Data for the wt1 strain (AID 149);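 note: 0% = growth of vehicle-treated wt1 cultures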; settings: S. cerevisiae wt1 strain (SPY 50644) growth inhibition, hits give high values
In short: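 Compounds are added to wt1 yeast cultures. Growth is then measured. Inhibition is expressed relative to vehicle-treated controls.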

[3] = NCI Yeast Anticancer Drug Screen. Data for the rad50EPP+ strain (AID 151);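 note: 0% = growth of vehicle-treated control cultures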; settings: S. cerevisiae rad50 mutant strain, hits give high values
In short: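 Growth inhibition read against vehicle controls in rad50EPP+ yeast, a strain altered in DNA damage repair, after compound exposure.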

[4] = NCI Yeast Anticancer Drug Screen. Data for the mgt1 strain (AID 153); settings: S. cerevisiae mgt1 mutant growth inhibition, hits give high values
In short: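 mgt1 yeast grown with test compound; read-out is growth inhibition versus vehicle-treated cultures.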

[5] = NCI Yeast Anticancer Drug Screen. Data for the rad50 strain (AID 155);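 note: 0% = growth of vehicle-only cultures of the same strain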; settings: S. cerevisiae rad50 strain growth inhibition, hits give high values
In short: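 Inhibition values express reduced yeast growth in compound-treated cultures relative to vehicle-treated controls.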

[6] = NCI Yeast Anticancer Drug Screen. Data for the mec2-1 strain (AID 157); settings: S. cerevisiae mec2-1 strain, hits give high values
In short: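 Yeast mec2-1 mutant treated with compound. Readout: growth inhibition vs vehicle controls.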

[7] = NCI Yeast Anticancer Drug Screen. Data for the rad14 strain (AID 159);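 note: 0% = growth of vehicle-treated control cultures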; settings: S. cerevisiae rad14 strain growth inhibition, hits give high values
In short: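 A mutant yeast strain defective in DNA damage repair is treated with compound; inhibition of its growth is scored against untreated, vehicle-exposed cultures.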

[8] = NCI Yeast Anticancer Drug Screen. Data for the sgs1 mgt1 strain (AID 161);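 note: 0% = growth of cultures given vehicle only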; settings: S. cerevisiae sgs1 mgt1 strain, hits give high values
In short: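 Genetically altered yeast, compound exposure, growth inhibition relative to vehicle.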

[9] = NCI Yeast Anticancer Drug Screen. Data for the CLN2oe strain (AID 163);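 note: 0% = growth of vehicle-only control cultures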; settings: S. cerevisiae CLN2oe strain, hits give high values
In short: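 Read-out: yeast growth inhibition, expressed relative to vehicle-only controls. The strain bears an engineered cell-cycle alteration.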

[10] = NCI Yeast Anticancer Drug Screen. Data for the cln2 rad14 strain (AID 165);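 note: 0% = growth equal to vehicle treated cultures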; settings: S. cerevisiae cln2 rad14 strain, hits give high values
In short: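 cln2 rad14 yeast strain; compound exposure; growth inhibition read vs vehicle controls.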

[11] = NCI Yeast Anticancer Drug Screen. Data for the bub3 strain (AID 167); settings: S. cerevisiae bub3 mutant strain, hits give high values
In short: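 Steps: expose the mutant yeast strain to compound; grow alongside vehicle-treated cultures; measure growth; express inhibition against the vehicle cultures.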

[12] = NCI Yeast Anticancer Drug Screen. Data for the wt2 strain (AID 169);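 note: 0% = growth of vehicle-treated yeast cultures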; settings: S. cerevisiae wt2 strain growth inhibition, hits give high values
In short: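 Read-out: growth inhibition versus vehicle-treated control cultures after compound exposure of the yeast strain.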

[13] = NCI Yeast Anticancer Drug Screen. Data for the mlh1 strain (AID 171);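 note: 0% = growth of vehicle-treated control cultures of the same strain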; settings: S. cerevisiae mlh1 strain growth inhibition, hits give high values
In short: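 Read-out: growth inhibition versus vehicle controls. Strain: engineered yeast with a defined DNA repair or cell cycle defect, compound-treated.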

[14] = NCI Yeast Anticancer Drug Screen. Data for the sgs1 strain (AID 173);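 note: 0% = growth of vehicle-only control cultures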; settings: S. cerevisiae sgs1 mutant, hits give high values
In short: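 Read-out: yeast growth inhibition relative to vehicle controls, following compound exposure of a strain with a defined DNA repair/cell cycle alteration.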

[15] = NCI Yeast Anticancer Drug Screen. Data for the mlh1 rad18 strain (AID 175); settings: S. cerevisiae mlh1 rad18 strain growth inhibition, hits give high values
In short: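 Yeast w/ defined DNA-repair lesions; compound exposure; growth vs vehicle controls → % inhibition.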

[16] = NCI Yeast Anticancer Drug Screen. Data for the rad18 strain (AID 177); settings: S. cerevisiae rad18 mutant growth inhibition, hits give high values
In short: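 Readout: growth inhibition vs vehicle controls. Cells: genetically altered yeast strain, DNA repair defect.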

[17] = at 5.0 µM (retest, dose inferred, filed as 0.5)
[18] = at 50.0 µM (retest, dose inferred, filed as 5.0)

Measured: growth inhibition

CCC/C(Cl)=N\OC(=O)Nc1ccc(Br)cc1
active: [1]; at 11.0 µM 94% | [1]; at 33.0 µM 98% | [1]; at 100.0 µM 98% | [2]; at 33.0 µM 97% | [2]; at 100.0 µM 98% | [3]; at 33.0 µM 77% | [3]; at 100.0 µM 81% | [4]; at 11.0 µM 82% | [4]; at 33.0 µM 98% | [4]; at 100.0 µM 99% | [5]; at 11.0 µM 86% | [5]; at 33.0 µM 97% | [5]; [18] 99% | [5]; at 50.0 µM 88.2% | [5]; at 100.0 µM 98% | [6]; at 11.0 µM 77% | [6]; at 33.0 µM 98% | [6]; [18] 99% | [6]; at 50.0 µM 92% | [6]; at 100.0 µM 99% | [7]; at 11.0 µM 90% | [7]; at 33.0 µM 98% | [7]; at 100.0 µM 99% | [8]; [18] 99% | [8]; at 50.0 µM 84% | [9]; at 11.0 µM 84% | [9]; at 33.0 µM 98% | [9]; at 100.0 µM 99% | [10]; [18] 99% | [10]; at 50.0 µM 89.8% | [11]; at 33.0 µM 94% | [11]; [18] 99% | [11]; at 50.0 µM 87.6% | [11]; at 100.0 µM 96% | [12]; at 11.0 µM 90% | [12]; at 33.0 µM 98% | [12]; at 100.0 µM 99% | [13]; at 11.0 µM 76% | [13]; at 33.0 µM 97% | [13]; at 100.0 µM 98% | [14]; at 11.0 µM 94% | [14]; at 33.0 µM 98% | [14]; at 100.0 µM 98% | [15]; [18] 99% | [15]; at 50.0 µM 83.8% | [16]; at 1.2 µM 71% | [16]; at 3.7 µM 77% | [16]; at 11.0 µM 93% | [16]; at 33.0 µM 97% | [16]; at 100.0 µM 98%
inactive: [1]; at 1.2 µM 58% | [1]; at 3.7 µM 69% | [2]; at 1.2 µM 13% | [2]; at 3.7 µM 14% | [2]; at 11.0 µM 58% | [3]; at 1.2 µM 26% | [3]; at 3.7 µM 31% | [3]; at 11.0 µM 56% | [4]; at 1.2 µM 9% | [4]; at 3.7 µM 16% | [5]; at 1.2 µM 32% | [5]; at 3.7 µM 40% | [5]; [17] 9% | [6]; at 1.2 µM 16% | [6]; at 3.7 µM 27% | [6]; [17] -16% | [7]; at 1.2 µM 32% | [7]; at 3.7 µM 33% | [8]; [17] 9% | [9]; at 1.2 µM 10% | [9]; at 3.7 µM 15% | [10]; [17] -22% | [11]; at 1.2 µM 1% | [11]; at 3.7 µM 17% | [11]; [17] -48% | [11]; at 11.0 µM 63% | [12]; at 1.2 µM 25% | [12]; at 3.7 µM 33% | [13]; at 1.2 µM 14% | [13]; at 3.7 µM 19% | [14]; at 1.2 µM 65% | [14]; at 3.7 µM 62% | [15]; [17] 61%

CCOP(=O)(OCC)C(Cc1ccccc1)N=C(c1ccccc1)c1ccccc1 (stereo unspecified)
inactive: [1]; at 1.2 µM -21% | [1]; at 3.7 µM -16% | [1]; at 11.0 µM 4% | [2]; at 1.2 µM -18% | [2]; at 3.7 µM -28% | [2]; at 11.0 µM -5% | [3]; at 1.2 µM 8% | [3]; at 3.7 µM 12% | [3]; at 11.0 µM 44% | [4]; at 1.2 µM 16% | [4]; at 3.7 µM -6% | [4]; at 11.0 µM 10% | [5]; at 1.2 µM -12% | [5]; at 3.7 µM -7% | [5]; [17] 12% | [5]; at 11.0 µM 27% | [5]; [18] 7% | [6]; at 1.2 µM 18% | [6]; at 3.7 µM 8% | [6]; [17] -3% | [6]; at 11.0 µM 18% | [6]; [18] 4% | [7]; at 1.2 µM 2% | [7]; at 3.7 µM -6% | [7]; at 11.0 µM -8% | [8]; [17] -14% | [8]; [18] -1% | [9]; at 1.2 µM -50% | [9]; at 3.7 µM -18% | [9]; at 11.0 µM -21% | [10]; [17] -1% | [10]; [18] -1% | [11]; at 1.2 µM -35% | [11]; at 3.7 µM -35% | [11]; [17] -7% | [11]; at 11.0 µM -41% | [11]; [18] -11% | [12]; at 1.2 µM 6% | [12]; at 3.7 µM 6% | [12]; at 11.0 µM -2% | [13]; at 1.2 µM 1% | [13]; at 3.7 µM 0% | [13]; at 11.0 µM 5% | [14]; at 1.2 µM 7% | [14]; at 3.7 µM 10% | [14]; at 11.0 µM 15% | [15]; [17] -18% | [15]; [18] 22% | [16]; at 1.2 µM 8% | [16]; at 3.7 µM 4% | [16]; at 11.0 µM 29%
active: [1]; at 33.0 µM 91% | [1]; at 100.0 µM 98% | [2]; at 33.0 µM 95% | [2]; at 100.0 µM 98% | [3]; at 33.0 µM 81% | [3]; at 100.0 µM 94% | [4]; at 33.0 µM 86% | [4]; at 100.0 µM 98% | [5]; at 33.0 µM 96% | [5]; at 50.0 µM 98.6% | [5]; at 100.0 µM 98% | [6]; at 33.0 µM 97% | [6]; at 50.0 µM 70.5% | [6]; at 100.0 µM 98% | [7]; at 33.0 µM 73% | [7]; at 100.0 µM 98% | [8]; at 50.0 µM 98.8% | [9]; at 33.0 µM 87% | [9]; at 100.0 µM 98% | [10]; at 50.0 µM 97.8% | [11]; at 33.0 µM 88% | [11]; at 50.0 µM 99% | [11]; at 100.0 µM 98% | [12]; at 33.0 µM 97% | [12]; at 100.0 µM 98% | [13]; at 33.0 µM 90% | [13]; at 100.0 µM 98% | [14]; at 33.0 µM 93% | [14]; at 100.0 µM 97% | [15]; at 50.0 µM 98.7% | [16]; at 33.0 µM 87% | [16]; at 100.0 µM 98%
